According to PubChem BioAssay AID1159580 (chemical genetic matrix, 2015):
Values joined by “and” are separate entries in the source; they are usually repeats but may differ in a detail not shown here. Equal entries are not always repeated. Out of some 5,500 compounds screened, about 2,000 (36%) were called active. Roughly 18% stayed inconclusive and do not appear here. Rule as the data show it: active = normalized growth mostly below about 0.91 (no sharp cut-off); inconclusive = no clear call, values can overlap the other calls; inactive = mostly above about 0.92. Some of the results follow.

Experiment: chemical genetic growth profiling, strain panel (AID 1159580);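 also: tested at 20 µM; growth read once vehicle control cultures reached saturation at 30 °C; 1 = growth at the plate median or of vehicle wells; lower values mean less growth of the strain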
Details: growth OD

Measured: normalized growth

CC(C)OC(=O)C(C)(C)Oc1ccc(C(=O)c2ccc(Cl)cc2)cc1
inactive: S. cerevisiae deletion strains, locus YJR075W, strain HOC1, stronger effect = lower value 0.957 and 0.996 | S. cerevisiae deletion strains, locus YKL009W, strain mrt4, stronger effect = lower value 0.906 | S. cerevisiae deletion strains, locus YKL068W, stronger effect = lower value 0.987 | S. cerevisiae deletion strains, locus YKL085W, strain MDH1 (second series), stronger effect = lower value 0.947 | S. cerevisiae deletion strains, locus YKL085W, strain MDH1, stronger effect = lower value 0.947 | S. cerevisiae deletion strains, locus YKL160W, strain elf1, stronger effect = lower value 0.987 | S. cerevisiae deletion strains, locus YKL190W, strain CNB1, stronger effect = lower value 0.974 | S. cerevisiae deletion strains, locus YKR001C, strain vps1, stronger effect = lower value 0.971 | S. cerevisiae deletion strains, locus YKR026C, strain gcn3, stronger effect = lower value 0.959 | S. cerevisiae deletion strains, locus YKR091W, strain srl3, stronger effect = lower value 0.977 | S. cerevisiae deletion strains, locus YLL001W, strain dnm1, stronger effect = lower value 0.96 | S. cerevisiae deletion strains, locus YLL026W, stronger effect = lower value 0.969 | S. cerevisiae deletion strains, locus YLL041C, strain sdh2, stronger effect = lower value 0.975 | S. cerevisiae deletion strains, locus YLR027C, strain aat2, stronger effect = lower value 0.967 | S. cerevisiae deletion strains, locus YLR039C, strain RIC1, stronger effect = lower value 0.935 | S. cerevisiae deletion strains, locus YLR058C, strain SHM2, stronger effect = lower value 1 | S. cerevisiae deletion strains, locus YLR102C, strain apc9, stronger effect = lower value 0.988 | S. cerevisiae deletion strains, locus YLR113W, strain HOG1, stronger effect = lower value 0.942 | S. cerevisiae deletion strains, locus YLR221C, strain rsa3, stronger effect = lower value 0.976 | S. cerevisiae deletion strains, locus YLR258W, strain gsy2, stronger effect = lower value 0.957 | S. cerevisiae deletion strains, locus YLR262C, strain YPT6 (second series), stronger effect = lower value 0.962 | S. cerevisiae deletion strains, locus YLR262C, strain YPT6, stronger effect = lower value 0.984 | S. cerevisiae deletion strains, locus YLR268W, strain sec22, stronger effect = lower value 0.971 | S. cerevisiae deletion strains, locus YLR320W, strain mms22, stronger effect = lower value 0.96 | S. cerevisiae deletion strains, locus YLR330W, strain CHS5, stronger effect = lower value 1.01 | S. cerevisiae deletion strains, locus YLR342W, strain FKS1 (second series), stronger effect = lower value 1.12 | S. cerevisiae deletion strains, locus YLR342W, strain FKS1, stronger effect = lower value 0.955 | S. cerevisiae deletion strains, locus YLR357W, strain rsc2, stronger effect = lower value 0.957 | S. cerevisiae deletion strains, locus YLR370C, strain arc18, stronger effect = lower value 0.967 | S. cerevisiae deletion strains, locus YLR371W, strain rom2, stronger effect = lower value 0.986 | S. cerevisiae deletion strains, locus YLR384C, strain iki3, stronger effect = lower value 0.971 | S. cerevisiae deletion strains, locus YLR418C, strain cdc73, stronger effect = lower value 0.879 | S. cerevisiae deletion strains, locus YML016C, strain PPZ1, stronger effect = lower value 1.01 | S. cerevisiae deletion strains, locus YML032C, strain rad52, stronger effect = lower value 0.984 | S. cerevisiae deletion strains, locus YML120C, strain ndi1, stronger effect = lower value 0.964 | S. cerevisiae deletion strains, locus YML124C, strain tub3, stronger effect = lower value 0.982 | S. cerevisiae deletion strains, locus YMR058W, strain fet3, stronger effect = lower value 0.987 | S. cerevisiae deletion strains, locus YMR078C, strain ctf18, stronger effect = lower value 0.982 | S. cerevisiae deletion strains, locus YMR125W, strain sto1, stronger effect = lower value 0.942 | S. cerevisiae deletion strains, locus YMR129W, stronger effect = lower value 0.97 | S. cerevisiae deletion strains, locus YMR205C, strain PFK2, stronger effect = lower value 0.923 | S. cerevisiae deletion strains, locus YMR223W, strain ubp8, stronger effect = lower value 0.958 | S. cerevisiae deletion strains, locus YMR231W, strain pep5, stronger effect = lower value 0.969 | S. cerevisiae deletion strains, locus YMR263W, strain SAP30, stronger effect = lower value 1 | S. cerevisiae deletion strains, locus YMR307W, strain GAS1, stronger effect = lower value 0.807 and 0.993 | S. cerevisiae deletion strains, locus YNL067W, strain RPL9B, stronger effect = lower value 0.973 | S. cerevisiae deletion strains, locus YNL071W, strain lat1, stronger effect = lower value 0.941 | S. cerevisiae deletion strains, locus YNL128W, strain TEP1, stronger effect = lower value 1.01 | S. cerevisiae deletion strains, locus YNL153C, strain GIM3, stronger effect = lower value 1.01 and 1.02 | S. cerevisiae deletion strains, locus YNL175C, strain NOP13, stronger effect = lower value 1.02 | S. cerevisiae deletion strains, locus YNL183C, strain NPR1, stronger effect = lower value 0.893 | S. cerevisiae deletion strains, locus YNL197C, strain WHI3, stronger effect = lower value 1.03 | S. cerevisiae deletion strains, locus YNL209W, strain ssb2, stronger effect = lower value 0.983 | S. cerevisiae deletion strains, locus YNL224C, strain SQS1, stronger effect = lower value 0.991 | S. cerevisiae deletion strains, locus YNL233W, strain BNI4, stronger effect = lower value 0.978 | S. cerevisiae deletion strains, locus YNL248C, strain rpa49, stronger effect = lower value 0.997 | S. cerevisiae deletion strains, locus YNL250W, strain rad50, stronger effect = lower value 0.989 | S. cerevisiae deletion strains, locus YNL271C, strain bni1, stronger effect = lower value 0.985 | S. cerevisiae deletion strains, locus YNL298W, strain CLA4, stronger effect = lower value 0.992 | S. cerevisiae deletion strains, locus YNL307C, strain MCK1, stronger effect = lower value 0.973 | S. cerevisiae deletion strains, locus YNL322C, strain KRE1 (second series), stronger effect = lower value 0.983 | S. cerevisiae deletion strains, locus YNL322C, strain KRE1, stronger effect = lower value 1.01 and 0.984 | S. cerevisiae deletion strains, locus YNR049C, strain mso1, stronger effect = lower value 0.98 | S. cerevisiae deletion strains, locus YNR052C, strain pop2, stronger effect = lower value 0.991 | S. cerevisiae deletion strains, locus YOL006C, strain TOP1, stronger effect = lower value 0.61 | S. cerevisiae deletion strains, locus YOL012C, strain htz1 0.615 | S. cerevisiae deletion strains, locus YOL147C, strain pex11, stronger effect = lower value 0.984 | S. cerevisiae deletion strains, locus YOR001W, strain rrp6, stronger effect = lower value 0.99 | S. cerevisiae deletion strains, locus YOR061W, strain CKA2, stronger effect = lower value 0.986 | S. cerevisiae deletion strains, locus YOR069W, strain VPS5, stronger effect = lower value 1.01 | S. cerevisiae deletion strains, locus YOR070C, strain gyp1, stronger effect = lower value 0.971 | S. cerevisiae deletion strains, locus YOR080W, strain dia2, stronger effect = lower value 0.972 | S. cerevisiae deletion strains, locus YOR083W, strain WHI5 (second series), stronger effect = lower value 1.12 | S. cerevisiae deletion strains, locus YOR083W, strain WHI5, stronger effect = lower value 0.996 | S. cerevisiae deletion strains, locus YOR106W, strain vam3, stronger effect = lower value 0.927 | S. cerevisiae deletion strains, locus YOR136W, strain idh2, stronger effect = lower value 0.989 | S. cerevisiae deletion strains, locus YOR144C, strain elg1, stronger effect = lower value 0.992 | S. cerevisiae deletion strains, locus YOR184W, strain ser1, stronger effect = lower value 0.909 | S. cerevisiae deletion strains, locus YOR231W, strain MKK1, stronger effect = lower value 0.949 | S. cerevisiae deletion strains, locus YOR265W, strain rbl2, stronger effect = lower value 0.97 | S. cerevisiae deletion strains, locus YOR270C, strain vph1, stronger effect = lower value 0.799 | S. cerevisiae deletion strains, locus YOR290C, strain snf2, stronger effect = lower value 0.97 | S. cerevisiae deletion strains, locus YOR316C, strain cot1, stronger effect = lower value 0.988 | S. cerevisiae deletion strains, locus YPL051W, strain arl3, stronger effect = lower value 1 | S. cerevisiae deletion strains, locus YPL055C, strain LGE1, stronger effect = lower value 0.971 | S. cerevisiae deletion strains, locus YPL078C, strain atp4, stronger effect = lower value 0.985 | S. cerevisiae deletion strains, locus YPL106C, strain sse1, stronger effect = lower value 1.02 | S. cerevisiae deletion strains, locus YPL240C, strain hsp82, stronger effect = lower value 0.994 | S. cerevisiae deletion strains, locus YPL241C, strain CIN2, stronger effect = lower value 0.99 and 0.991 | S. cerevisiae deletion strains, locus YPL256C, strain CLN2, stronger effect = lower value 0.953 | S. cerevisiae deletion strains, locus YPR119W, strain clb2, stronger effect = lower value 0.983 | S. cerevisiae deletion strains, locus YPR141C, strain kar3, stronger effect = lower value 0.985 | S. cerevisiae deletion strains, locus YPR163C, strain tif3, stronger effect = lower value 0.981 | S. cerevisiae deletion strains, locus YPR167C, strain met16, stronger effect = lower value 0.984 | S. cerevisiae deletion strains, strain wtn01, stronger effect = lower value 0.987 | S. cerevisiae strains, strain wild type, stronger effect = lower value 0.993
